# Laboratory results taken from PubChem BioAssay AID504408 (Broad Institute, 2011).
# In all, about 300,000 compounds went through this assay and about 5,200 (1.7%) were called active. Shown is part of a subset that was picked to be rich in actives. Unmarked numbers belong to inactive results.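 The calls were made as follows: active = mean replicate activation of at least 50% with a set share of replicates each reaching 50%; inconclusive = only one of those two conditions met; inactive = mean below 50% and too few replicates reaching it.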
# Assay: HSF-1 activators, primary screen, NIH3T3-HGL cells, MG132 stress, luminescence, single point (AID 504408);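 also: 0% = median of the neutral control wells and 100% = twice that signal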
# Settings: NIH3T3-HGL HSF-1 luciferase reporter, MG132, 8 h; at 9 µM; hits give high values; 100% = twice DMSO control signal
row,SMILES,activation
1,Cc1ccc(CNS(=O)(=O)CCNC(=O)c2ccccc2)cc1,-0.388%
2,Cc1ccc(-c2c3c(=O)n(C)c(=O)n(C)c3cn2-c2ccccc2O)cc1,3.5%
3,O=C(COc1cccc2c1CCNC2=O)NC1CCCCC1,-2.8%
4,CCCCOc1ccc(-c2nnc(-c3ccco3)o2)cc1,79.3% (active)
5,O=C(COC(=O)c1ccccc1Br)Nc1nnc(-c2ccccc2)o1,-10.6%
6,C=CCn1c(SCc2ccc(C(=O)NCCO)cc2)nc2ccccc2c1=O,-5.63%
7,CCOC(=O)C1=C(C)N=C2c3ccccc3C(=O)C2C1c1ccc(Br)cc1 (centres undefined),-1.71%
8,Cc1ccc(Cl)c(OCC(=O)N(C)CC(=O)Nc2ccc(N3CCOCC3)cc2)c1,1.72%
9,CC(OC(=O)CCCc1c[nH]c2ccccc12)C(=O)Nc1ccc(S(N)(=O)=O)cc1 (centres undefined),8.99%
10,CC(C)(C)C(=O)COC(=O)c1cc(S(=O)(=O)N2CCCCC2)ccc1N1CCOCC1,-1.57%
11,Fc1ccc(-c2csc(-c3ccc(C4SCCS4)cc3)n2)cc1F,23.4%
12,Cn1ccsc1=NC(=O)c1cc(S(=O)(=O)N2CCOCC2)ccc1Cl,0.095%
13,CN(c1cccc(NC(=O)Nc2ccc(Cl)cc2)c1)S(C)(=O)=O,115% (active)
14,O=C(CSc1nc2nccnc2c(=O)n1Cc1cccs1)Nc1ccccc1F,77.1% (active)
15,N#CC(=C1CCCC1)c1nc(-c2ccc(Cl)cc2)cs1,62.5% (active)
16,COc1ccc(C)cc1NC(=O)CSc1nnc2ccc(-c3ccccn3)nn12,-10.8%
17,O=C(Cc1cc(=O)[nH][nH]1)N/N=C/c1ccccc1[N+](=O)[O-],-2.04%
18,Cc1ccc(OCc2nc3ccccc3n2C)cc1,75.6% (active)
19,COc1ccccc1NC(=O)CCN1CCN(c2ccc(Cl)cc2)CC1,0.381%
20,O=C(Nc1cccc2ncccc12)c1ccc(-c2ccc(Cl)cc2Cl)o1,38.2%
21,Cc1ccc(-n2nc(C)c(/C=N/NC(=O)c3cccs3)c2Cl)cc1,-8.54%
22,Cc1ccc(S(=O)(=O)N(C)c2ccc(OCC(=O)OCc3ccc(C#N)cc3)cc2)cc1,-4.36%

row,SMILES,activation
1,CCCNC(=O)c1cnc(-c2ccccc2)nc1-c1ccccc1,23.9%
2,Cc1ccc(-c2csc(-c3cc(C)on3)n2)cc1,28.5%
3,CN(CC(=O)NNC(=O)CNC(=O)c1ccccc1Cl)S(=O)(=O)c1ccc(Cl)cc1,-6.99%
4,Cc1onc(C(=O)NCc2ccc(F)cc2)c1[N+](=O)[O-],8.38%
5,CCC(c1nnnn1Cc1ccco1)N(Cc1cc2cc(OC)ccc2[nH]c1=O)C1CCCCC1 (centres undefined),136% (active)
6,CCCSc1nc2[nH]ncc2c(=O)[nH]1,-12.9%
7,COc1ccc(-c2c3c(=O)n(C)c(=O)n(C)c3cn2NC(C)=O)cc1,-5.15%
8,CCCOC(=O)Cc1c(O)c2ccccc2[nH]c1=O,-21.7%
9,O=C(COc1ccccc1)Nc1ccc(F)cc1,1.97%
10,O=C(NCc1ccccc1Cl)C(=O)NCC1CCCN1S(=O)(=O)c1cccs1 (centres undefined),4.38%
11,Cc1cc([N+](=O)[O-])ccc1NC(=O)C1CCCO1 (centres undefined),0.502%
12,CCOC(=O)c1c(C)[nH]c(C(=O)OCC(=O)N2CCCC2=O)c1C,16.4%
13,O=C(NCC(c1ccco1)N1CCc2ccccc2C1)c1ccccc1Cl (centres undefined),6.39%
14,O=C(NC1CCCCC1)c1ccc(-c2ccc(Cl)cc2)o1,67.1% (active)
15,O=C(NCCc1ccccc1)c1ccc2c(c1)N(Cc1ccccc1)CCS2,82.5% (active)
16,O=C(Nc1ccccc1N1CCOCC1)c1csc2c1CCCC2,6.54%
17,COC(=O)c1ccc(COC(=O)C2CCN(S(=O)(=O)c3c(Cl)cccc3Cl)CC2)o1,-1.35%
18,COc1cccc(NC(=O)CSc2nccn(-c3ccc4c(c3)OCCO4)c2=O)c1,8.35%
19,CN(C(=O)COC(=O)c1ccc(Br)o1)c1c(N)n(Cc2ccccc2)c(=O)[nH]c1=O,5.07%
20,CC1(c2ccccc2)NC(=O)N(CC(=O)Nc2cc(Cl)ccc2N2CCOCC2)C1=O (centres undefined),-13.3%
21,Cc1ccc(C(=O)NNC(=O)c2ccncc2)cc1S(=O)(=O)N1CCCCC1,-9.07%
22,CSc1ncc(Sc2ccccc2)c(C(=O)O)n1,21.8%

row,SMILES,activation
1,COc1ccc(S(=O)(=O)N2CCCC2CNC(=O)C(=O)NC2CC2)cc1 (centres undefined),5.75%
2,Oc1ccccc1C1=NN(c2ccccc2)C(c2ccccc2)C1 (centres undefined),0.471%
3,CC(C)CC(=O)N/C(N)=N/c1nc2ccccc2s1,10.3%
4,O=C1CC2(CCN(C(=O)COc3ccc(F)cc3)CC2)Oc2ccccc21,12%
5,O=C(NCCS(=O)(=O)NCc1ccc(Cl)cc1)c1ccccc1,8.69%
6,Cn1c(=O)c([N+](=O)[O-])c(Oc2ccccc2)c2ccccc21,6.27%
7,CN(C)CCCn1c(N)c(C#N)c2nc(C#N)c(C#N)nc21,76.2% (active)
8,CCOc1ccccc1Nc1ccc2nonc2c1[N+](=O)[O-],-13.1%
9,Cn1nc(C(F)(F)F)cc1-c1ccc(/C=C(\C#N)C(=O)c2cccc(C(F)(F)F)c2)s1,65.6% (active)
10,CN1CCN(C2Cc3ccc(Cl)cc3Sc3ccc(F)cc32)CC1 (centres undefined),-3.39%
11,O=C(Cn1nc(CNc2ccc(Cl)cc2)[n+]2c1CCCCC2)c1ccc(Cl)cc1,19.7%
12,N/C(Cc1ccc([N+](=O)[O-])cc1)=N\OC(=O)C1CCCCC1,-5.43%
13,CSc1ccc(/C=C2\NC(=O)NC2=O)cc1,20.8%
14,COc1ccc(Cl)cc1C=CC=Nc1ccc(S(N)(=O)=O)cc1,-18.4%
15,CCOC(=O)N1CCN(Cc2nnc(-c3ccccc3Cl)o2)CC1,-16.1%
16,O=C(c1ccc(F)c(S(=O)(=O)N2CCOCC2)c1)N(CCc1ccccc1)Cc1ccccc1,6.07%
17,O=C(/C=C\NCC(=O)c1ccccc1)c1ccccc1,16.4%
18,Oc1ccc(CN2CCN(c3ncccn3)CC2)cc1,7.28%
19,Cc1ccccc1Nc1nc(N)nc(CSc2ccccc2)n1,118% (active)
20,COc1ccc2nc(SCc3ccccc3)nc(C)c2c1,68.9% (active)
